# Measured values: paper PMC4552634, “A New Set of Chemical Starting Points with Plasmodium falciparum Transmission-Blocking Potential for Antimalarial Drug Discovery” (PLoS ONE, 2015)
# Hit rate of the full screen: of about 13,000 compounds, about 3,200 (25%) showed an effect of 50% or more. This is one part of the list.
# Test system: P. falciparum stage V gametocytes
# Design: BacTiter-Glo ATP luminescence viability of purified stage V gametocytes in 384-well plates, per cent inhibition versus DMSO
# Conditions: 48 h, 5 µM; inhibitor
row,SMILES,% Inhibition [%]
1,CCOc1c(Br)cc(Br)cc1CNCCCCNc1nc2ccccc2[nH]1 [TCMDC-139968],0.6072
2,O=C(O)C(F)(F)F.c1ccc2[nH]c(-c3ccc(-c4ccc(CN5CCN(c6ccncc6)CC5)cc4)cc3)nc2c1 [TCMDC-133830],15.5
3,COc1ccc2nccc([C@@H](O)CN3CCC(NCc4ccc5c(c4)NC(=O)CS5)CC3)c2c1 [TCMDC-141058],3.469
4,CCOC(=O)NC1=NC(C)(C)N(OCc2cccc3c2ccc2ccccc23)C(NC(=O)OCC)=N1 [TCMDC-131339],9.295
5,CCOc1cc(C(=O)NCCN(CC)c2cccc(C)c2)ccc1-c1nc2ccc(Cl)cc2[nH]1 [TCMDC-140916],-6.076
6,N#Cc1ccc(-c2ccc(C(=O)NCCCCN3CCC(c4cn(CCCO)c5ccccc45)CC3)cc2)cc1 [TCMDC-138837],-51.57
7,c1ccc(Oc2ccc(Nc3ccnc(Nc4ccc5cn[nH]c5c4)n3)cc2)cc1 [TCMDC-138574],-56.78
8,CCc1nc(N)nc(N)c1-c1ccc(F)cc1 [TCMDC-137722],5.569
9,O=C(c1cnn(-c2ccccc2)c1C(F)(F)F)N1CCN(c2ccnc3cc(Cl)ccc23)CC1 [TCMDC-123790],-13.06
10,COc1cccc(-c2ccc3ccnc(N)c3c2)c1 [TCMDC-133361],60.33
11,Cc1csc(NC(=O)c2cn(-c3ccccc3)nc2-c2cccs2)n1 [TCMDC-124531],15.91
12,O=C(Nc1ccc(C(=O)Oc2cccc3ccccc23)cc1)N[C@@H](Cc1ccc(O)cc1)C(=O)NC1CCN(Cc2ccc(O)cc2)C1 (stereo partly drawn) [TCMDC-135360],-40.07
13,O=C(NCCCCCN1CCC(c2c[nH]c3ccccc23)CC1)c1ccc(-c2cccnc2)cc1 [TCMDC-139183],113.1
14,CCc1nc(N)nc(N)c1-c1ccc(C(C)C)cc1 [TCMDC-137368],11.22
15,CCCCCCNC(=O)C1Cc2c([nH]c3cc(Cl)ccc23)C2(CCN(Cc3ccccc3)CC2)N1 (stereo not shown) [TCMDC-141296],89.1
16,Fc1cccc(Cn2ncc3cc(Nc4ncnc5sc(C#Cc6ncc[nH]6)cc45)ccc32)c1 [TCMDC-135428],-11.76
17,CC1CCCN(C(=O)c2cc(-c3ccccn3)nc3c(Cl)cccc23)C1 (stereo not shown) [TCMDC-125218],20.47
18,O=[N+]([O-])c1ccccc1/C=N/Nc1ccnc2ccc(C(F)(F)F)cc12 [TCMDC-142044],-33.57
19,CNC(=O)c1ccc2[nH]cc(C3CCN(CC4CCC(NC(=O)/C=C/c5ccc(Cl)c(Cl)c5)CC4)CC3)c2c1 (stereo not shown) [TCMDC-139979],15.16
20,COc1ccc(C(=O)N[C@@H](CC(C)C)C(=O)N[C@H](/C=N/NC(=O)c2ccccc2)CCc2ccccc2)cc1OCCN1CCOCC1 [TCMDC-135529],-24.16
21,COc1ccc2nc(-c3ccc(C(=O)NCCCN4CCN(c5cc(Cl)ccc5OC)CC4)cc3)[nH]c2c1 [TCMDC-140024],-1.879
22,CCCCCCP(=O)(COc1ccc(CCN(CC(O)COc2cccc3[nH]c(C(N)=O)cc23)CC(O)COc2cccc3[nH]c(C(N)=O)cc23)cc1)OCCCC (stereo not shown) [TCMDC-139041],20.08

row,SMILES,% Inhibition [%]
1,O=C(O)C(F)(F)F.OC1CCCN(Cc2cccc(-c3ccc(-c4nc5cc(F)ccc5[nH]4)cc3)c2)C1 (stereo not drawn) [TCMDC-133820],3.122
2,CN1CCN(c2ccnc3ccc(NC(=O)Nc4ccc(-c5ccncc5)c(C#N)c4)cc23)CC1 [TCMDC-139268],80.15
3,CCn1ncc(Cl)c1CN(C)S(=O)(=O)c1ccc2ccccc2c1 [TCMDC-124904],17.76
4,Cc1cccc(C(=O)Nc2ccnc(N(C)CCCN(C)Cc3cccc(O)c3)c2)c1 [TCMDC-134953],-14.35
5,CCCc1cc(OC)c(CC2c3cccc(O)c3CCN2C)cc1OC (stereo not drawn) [TCMDC-137435],12.33
6,Cc1cc(-c2cccc3c(C(=O)N4CCc5cc6nccc(N7CCN8CCC[C@H]8C7)c6cc54)cccc23)cc(C)n1 [TCMDC-139793],31.07
7,O=C(Nc1ccccc1F)N(CCCn1ccnc1)Cc1csc(-c2ccc(CNCc3ccccc3)cc2)n1 [TCMDC-141643],22.98
8,CCCCN1CCN(c2cc(NS(=O)(=O)c3cccc(C(=O)Nc4ccc(C(F)(F)F)cc4)c3)ccc2OC)CC1 [TCMDC-141779],-16.75
9,CC1Cc2ccccc2N1S(=O)(=O)c1cc(OCC(F)(F)F)ccc1OCC(F)(F)F (stereo not shown) [TCMDC-124044],-9.787
10,O=C1Nc2cccc3c2C1(CCCN1CCC(c2c[nH]c4cc(C(F)(F)F)ccc24)CC1)CCC3 (stereo not shown) [TCMDC-140464],106.4
11,O=S(=O)(c1c(Cl)cc(Cl)cc1Cl)N1CCCCC(c2ccc(C(F)(F)F)cc2)=N1 [TCMDC-134541],71.02
12,CC(=O)c1c[nH]c2ccc(/C=C/C(=O)NC3CCC(CCN4CCc5ccc(C#N)cc5CC4)CC3)cc12 (stereo not shown) [TCMDC-139781],8.041
13,Cc1ccc(CN2CCCN(Cc3cccc(C(=O)Nc4ccc(C(C)(C)C)cc4)c3)CC2)s1 [TCMDC-135991],-86.63
14,C=CCOc1ccc2ccccc2c1CNCCCCCCNCc1c(OCC=C)ccc2ccccc12 [TCMDC-137340],119.9
15,CCCNC[C@@H](O)[C@H](Cc1ccccc1)NC(=O)c1cc(NCC)cc(N2CCCC2=O)c1 [TCMDC-138890],18.6
16,Cc1noc(C)c1-c1cccc(CNCc2ccc(-c3cccc(-c4nc5cc(C(F)(F)F)ccc5[nH]4)c3)cc2)c1.O=C(O)C(F)(F)F [TCMDC-133051],-9.881
17,O=C(Nc1cccc(-c2cccc(-c3nc4ccccc4[nH]3)c2)c1)c1csnn1 [TCMDC-136898],1.573
18,COc1ccccc1NC(=O)Nc1cccc(-c2cccc(-c3nc4c(C)cccc4[nH]3)c2)c1 [TCMDC-133204],-4.891
19,COc1ccc(OC)c(NC(=O)C2c3ccccc3C(=O)N(CC(C)C)C2c2cccs2)c1 (stereo not drawn) [TCMDC-124759],26.61
20,CC(C)c1ccc(S(=O)(=O)N(c2ccc3c(c2)OCO3)C2CCN(Cc3ccccc3)C2)cc1 (stereo not drawn) [TCMDC-134099],-69.31
21,COc1ccc2nccc([C@@H](O)CN3CCC(NCc4nc5c(F)cc(F)cc5[nH]4)CC3)c2c1 [TCMDC-140664],-52.05
22,Cc1cccc2[nH]c(-c3cccc(-c4cccc(NC(=O)c5cn(C)c(=O)n5C)c4)c3)nc12 [TCMDC-137137],-10.73

row,SMILES,% Inhibition [%]
1,N#CCCN1CCN(Cc2cccc(-c3ccc(-c4nc5ccccc5[nH]4)s3)c2)CC1.O=C(O)C(F)(F)F [TCMDC-133871],-9.564
2,CN(C)Cc1cccc(-c2ccc(NC(=O)c3ccc4c(=O)n(Cc5ccoc5)cnc4c3)cc2)c1 [TCMDC-132369],14.65
3,Cc1cccc2nc(-c3ccc(-c4cccc(NC(=O)Nc5ccc(Cl)cc5)c4)s3)[nH]c12 [TCMDC-133175],74.56
4,COc1cc2c(cc1C(F)(F)F)N(C(=O)Nc1cccc(-c3ccc(CN(C)C)cc3)c1)CC2 [TCMDC-139014],97.51
5,O=C(NCCN1CCCCC1)c1cccc(Nc2nccc(Nc3ccc(Oc4ccccc4)cc3)n2)c1 [TCMDC-138603],19.36
6,O=C(/C=C/c1cccc(C(F)(F)F)c1)NCCCCCN1CCC(c2c[nH]c3ccccc23)CC1 [TCMDC-139212],-27.28
7,COc1cc(/C=N/Nc2nc(Nc3ccccc3)nc(Nc3ccccc3)n2)ccc1OCc1ccccc1[N+](=O)[O-] [TCMDC-125793],59.87
8,CN(C)CCOc1ccc(-c2cc(-c3ccnc(N)n3)c(-c3ccc(Cl)c(O)c3)o2)cc1 [TCMDC-141338],-4.532
9,c1cc(-c2cc3ccc(C4=NCCN4)cc3[nH]2)ccc1C1=NCCN1 [TCMDC-137748],20.42
10,O=C(Nc1ccc(OC2CCN(Cc3ccc(F)cc3)C2)c(Cl)c1)c1ccsc1 (stereo not shown) [TCMDC-133756],-6.821
11,Cc1cccnc1Nc1nc(-c2ccccn2)cs1 [TCMDC-125846],115
12,COc1ccc(Nc2nccc(N3CCC(NC(=O)Nc4cc(C)ccc4C)C3)n2)cc1 (stereo not shown) [TCMDC-133615],-63.4
13,NC(=O)Nc1ccc2c(Nc3ccc(OCc4ccccc4)cc3)ncnc2c1 [TCMDC-131937],13.28
14,Cc1[nH]c(C)c(C2CCC(c3ccc(Cl)cc3)CC2)c(=O)c1Cl (stereo not drawn) [TCMDC-137423],63.6
15,CN(C)CCC=C1c2ccccc2Sc2c(O)cc(Cl)cc21 [TCMDC-123466],-77.93
16,O=S(=O)(c1ccc2cc[nH]c2c1)N1CCC[C@@H]1CCN1CCC(c2c[nH]c3cnccc23)CC1 [TCMDC-141158],68.56
17,CN(C)c1cc(N/N=C/c2cc(Cl)ccc2O)nc(N(C)C)n1 [TCMDC-125812],-69.18
18,CN(C)c1ccc(-c2csc(C(=O)NCC3CCN(CCC(C)(C)C)C3)c2)cc1 (stereo not shown) [TCMDC-134427],60.6
19,CC(C)Nc1nc(NC2CCCCC2)nc(N2CCCCCCC2)n1 [TCMDC-139688],-95.56
20,CCNc1cc(C(=O)N[C@@H](Cc2ccccc2)[C@H](O)CNCCc2cc(OC)cc(OC)c2)cc(N2CCCCS2(=O)=O)c1 [TCMDC-134842],28.85
